# From publication PMC7862700, “An all-to-all approach to the identification of sequence-specific readers for epigenetic DNA modifications on cytosine”
# How the values were obtained:
# Assay in all cases: DAPPL (digital affinity profiling via proximity ligation, sequencing); 10 mM Tris-HCl pH 7.5, 50 mM NaCl, 1 mM DTT, 4% glycerol, room temperature, 30 min; GST-TFs on glutathione beads, 16-mer random dsDNA library, 0.1% formaldehyde crosslink after washing; high values mean tight binding
# Conditions in all cases: protein: recombinant; tags: N-terminal GST; dsDNA, one strand shown
# [1] = target: ELF4 (Homo sapiens, UniProt Q99607 1-663)
# Method in brief: (§1)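 Binding signal is defined as a hexamer's read frequency for one factor over its frequency for the tag-only sample. To obtain reads, GST-fused human transcription factors were expressed in yeast, captured on glutathione beads, barcoded with DNA and pooled with that sample. Pools met 200 nmole of a 16-mer random double-stranded DNA library in Tris/NaCl/DTT/glycerol buffer for 30 min at room temperature before washing, 0.1% formaldehyde crosslinking, proximity ligation (BsaI/T4 ligase, 1 h, 37 °C), PCR and Illumina NextSeq500 sequencing.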
# [2] = target: T1, ETV2 (Homo sapiens, UniProt O00321 1-342)
# T1 sequence: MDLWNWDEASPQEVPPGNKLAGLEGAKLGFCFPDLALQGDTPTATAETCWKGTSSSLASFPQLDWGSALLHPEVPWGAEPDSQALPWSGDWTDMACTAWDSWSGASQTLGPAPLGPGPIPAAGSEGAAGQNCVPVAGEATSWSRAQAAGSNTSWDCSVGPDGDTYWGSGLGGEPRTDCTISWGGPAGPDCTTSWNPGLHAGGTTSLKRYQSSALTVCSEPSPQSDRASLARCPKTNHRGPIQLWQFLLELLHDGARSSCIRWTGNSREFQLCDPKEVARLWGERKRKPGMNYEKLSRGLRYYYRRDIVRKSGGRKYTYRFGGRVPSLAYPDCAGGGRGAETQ
# Method in brief: as §1
# [3] = target: T2, ELF3 (Homo sapiens, UniProt P78545 1-371)
# T2 sequence: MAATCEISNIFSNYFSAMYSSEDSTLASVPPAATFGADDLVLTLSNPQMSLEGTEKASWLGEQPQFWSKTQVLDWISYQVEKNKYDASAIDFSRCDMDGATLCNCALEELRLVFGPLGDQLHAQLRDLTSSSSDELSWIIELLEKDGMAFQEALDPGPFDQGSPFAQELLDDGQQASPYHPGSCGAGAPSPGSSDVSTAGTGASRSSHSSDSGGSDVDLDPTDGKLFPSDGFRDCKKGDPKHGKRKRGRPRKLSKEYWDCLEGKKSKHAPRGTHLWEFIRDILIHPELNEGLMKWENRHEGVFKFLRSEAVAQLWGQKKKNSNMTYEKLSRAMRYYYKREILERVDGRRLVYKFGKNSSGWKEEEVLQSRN
# Method in brief: as §1
# [4] = target: ETV1 (Homo sapiens, UniProt P50549 1-477)
# Method in brief: as §1
# [5] = target: T3, ERF (Homo sapiens, UniProt P50548 1-548)
# T3 sequence: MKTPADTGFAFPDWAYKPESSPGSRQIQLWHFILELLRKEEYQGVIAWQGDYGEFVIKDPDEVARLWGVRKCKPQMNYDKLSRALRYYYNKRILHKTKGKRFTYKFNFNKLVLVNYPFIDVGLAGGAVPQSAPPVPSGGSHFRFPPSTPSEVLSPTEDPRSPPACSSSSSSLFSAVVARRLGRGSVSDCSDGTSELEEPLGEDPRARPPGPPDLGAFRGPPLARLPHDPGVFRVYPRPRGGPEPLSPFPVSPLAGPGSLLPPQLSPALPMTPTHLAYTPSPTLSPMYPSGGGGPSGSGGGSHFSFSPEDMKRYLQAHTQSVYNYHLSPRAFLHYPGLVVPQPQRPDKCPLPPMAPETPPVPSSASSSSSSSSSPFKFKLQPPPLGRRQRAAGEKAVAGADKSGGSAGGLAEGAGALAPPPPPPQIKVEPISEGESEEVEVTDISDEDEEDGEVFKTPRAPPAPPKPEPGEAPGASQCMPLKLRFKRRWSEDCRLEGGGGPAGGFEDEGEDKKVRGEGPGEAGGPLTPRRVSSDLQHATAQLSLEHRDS
# Method in brief: as §1
# [6] = target: T4, ETV3L (Homo sapiens, UniProt Q6ZN32 1-361)
# T4 sequence: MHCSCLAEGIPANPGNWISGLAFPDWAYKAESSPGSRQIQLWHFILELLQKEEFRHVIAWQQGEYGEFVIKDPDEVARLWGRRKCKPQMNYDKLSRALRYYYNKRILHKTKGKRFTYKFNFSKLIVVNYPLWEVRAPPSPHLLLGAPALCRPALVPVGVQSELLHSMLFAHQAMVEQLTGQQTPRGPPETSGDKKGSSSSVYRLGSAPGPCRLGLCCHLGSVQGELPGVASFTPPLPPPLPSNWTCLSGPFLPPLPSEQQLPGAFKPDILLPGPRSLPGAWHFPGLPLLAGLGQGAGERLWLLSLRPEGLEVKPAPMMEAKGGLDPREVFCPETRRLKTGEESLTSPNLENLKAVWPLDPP
# Method in brief: as §1
# [7] = target: T5, ETS2 (Homo sapiens, UniProt P15036 1-469)
# T5 sequence: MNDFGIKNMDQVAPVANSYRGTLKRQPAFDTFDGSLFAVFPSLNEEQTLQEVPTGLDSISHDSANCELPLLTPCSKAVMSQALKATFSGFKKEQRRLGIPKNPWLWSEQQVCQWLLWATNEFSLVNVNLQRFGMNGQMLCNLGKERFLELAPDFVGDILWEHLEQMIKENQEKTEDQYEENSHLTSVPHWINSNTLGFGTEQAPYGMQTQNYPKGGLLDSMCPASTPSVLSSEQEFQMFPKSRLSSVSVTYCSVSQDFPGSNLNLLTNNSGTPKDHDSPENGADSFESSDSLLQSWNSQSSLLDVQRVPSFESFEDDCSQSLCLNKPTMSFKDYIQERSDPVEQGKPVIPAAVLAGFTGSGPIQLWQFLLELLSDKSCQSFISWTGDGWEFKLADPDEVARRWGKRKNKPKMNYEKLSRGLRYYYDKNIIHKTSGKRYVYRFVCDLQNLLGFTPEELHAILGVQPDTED
# Method in brief: as §1
# [8] = target: T6, ETV7 (Homo sapiens, UniProt Q9Y603 1-341)
# T6 sequence: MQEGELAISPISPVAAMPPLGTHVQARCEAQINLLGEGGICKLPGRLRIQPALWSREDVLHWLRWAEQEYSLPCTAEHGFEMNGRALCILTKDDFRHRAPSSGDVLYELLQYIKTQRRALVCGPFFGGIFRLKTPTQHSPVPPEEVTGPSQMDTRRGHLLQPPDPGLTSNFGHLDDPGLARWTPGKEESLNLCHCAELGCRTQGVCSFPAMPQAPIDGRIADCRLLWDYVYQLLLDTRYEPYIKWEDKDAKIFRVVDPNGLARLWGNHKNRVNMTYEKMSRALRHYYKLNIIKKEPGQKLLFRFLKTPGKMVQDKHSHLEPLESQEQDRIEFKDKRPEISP
# Method in brief: as §1
# [9] = target: T7, ETV3 (Homo sapiens, UniProt P41162-2 1-143)
# T7 sequence: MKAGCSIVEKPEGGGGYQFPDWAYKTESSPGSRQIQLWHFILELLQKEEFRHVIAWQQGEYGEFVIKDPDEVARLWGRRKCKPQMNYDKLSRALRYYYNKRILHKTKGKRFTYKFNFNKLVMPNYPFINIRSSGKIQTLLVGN
# Method in brief: as §1
# [10] = target: ETV6 (Homo sapiens, UniProt P41212 1-452)
# Method in brief: as §1
# ELF4, sequence (Q99607 whole entry, the tested form may be a part): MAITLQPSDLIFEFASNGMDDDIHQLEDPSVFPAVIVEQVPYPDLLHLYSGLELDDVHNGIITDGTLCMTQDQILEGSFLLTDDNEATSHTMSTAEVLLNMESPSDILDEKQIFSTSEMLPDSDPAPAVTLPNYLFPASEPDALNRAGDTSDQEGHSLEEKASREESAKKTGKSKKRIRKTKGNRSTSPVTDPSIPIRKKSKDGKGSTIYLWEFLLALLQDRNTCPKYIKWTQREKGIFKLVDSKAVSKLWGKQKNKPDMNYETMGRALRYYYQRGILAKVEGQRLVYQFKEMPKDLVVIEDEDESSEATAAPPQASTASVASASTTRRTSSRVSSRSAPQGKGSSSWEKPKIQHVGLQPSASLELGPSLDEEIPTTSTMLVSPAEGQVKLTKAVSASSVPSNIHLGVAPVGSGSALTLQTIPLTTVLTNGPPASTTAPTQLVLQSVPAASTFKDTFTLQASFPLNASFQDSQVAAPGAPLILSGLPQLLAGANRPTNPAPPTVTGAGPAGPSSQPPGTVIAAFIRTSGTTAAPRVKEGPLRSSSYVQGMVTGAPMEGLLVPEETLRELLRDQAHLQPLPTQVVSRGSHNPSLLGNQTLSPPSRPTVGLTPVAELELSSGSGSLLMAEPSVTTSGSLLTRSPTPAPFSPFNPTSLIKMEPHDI
# ETV6, sequence (P41212 whole entry): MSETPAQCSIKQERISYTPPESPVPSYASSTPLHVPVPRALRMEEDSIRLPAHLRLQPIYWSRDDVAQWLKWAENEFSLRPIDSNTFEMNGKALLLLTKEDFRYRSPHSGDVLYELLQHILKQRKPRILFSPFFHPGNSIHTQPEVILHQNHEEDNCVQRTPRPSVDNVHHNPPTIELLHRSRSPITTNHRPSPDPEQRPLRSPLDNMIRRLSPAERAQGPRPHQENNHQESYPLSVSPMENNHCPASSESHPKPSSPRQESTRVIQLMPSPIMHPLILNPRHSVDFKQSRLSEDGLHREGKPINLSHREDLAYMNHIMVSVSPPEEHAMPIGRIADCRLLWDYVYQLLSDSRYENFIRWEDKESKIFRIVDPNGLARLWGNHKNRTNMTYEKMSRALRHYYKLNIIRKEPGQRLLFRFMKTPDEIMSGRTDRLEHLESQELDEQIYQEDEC
# ETV1, sequence (P50549 whole entry): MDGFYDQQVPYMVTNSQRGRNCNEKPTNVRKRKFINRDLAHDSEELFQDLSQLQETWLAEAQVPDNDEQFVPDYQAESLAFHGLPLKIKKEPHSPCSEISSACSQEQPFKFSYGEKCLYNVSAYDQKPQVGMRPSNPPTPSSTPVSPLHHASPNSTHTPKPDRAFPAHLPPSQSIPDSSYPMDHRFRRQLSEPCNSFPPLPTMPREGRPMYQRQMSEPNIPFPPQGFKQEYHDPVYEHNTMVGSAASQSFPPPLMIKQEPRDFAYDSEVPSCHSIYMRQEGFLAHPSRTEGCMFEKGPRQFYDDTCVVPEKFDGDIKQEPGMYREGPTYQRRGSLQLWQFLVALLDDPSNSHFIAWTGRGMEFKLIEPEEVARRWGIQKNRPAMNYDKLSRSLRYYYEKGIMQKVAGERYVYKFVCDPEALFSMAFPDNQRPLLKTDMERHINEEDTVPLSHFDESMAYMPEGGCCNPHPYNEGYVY
sequence,measurement,setting,value
TGGCCG,binding signal,[1],"1.08 fold enrichment (6-mer frequency, TF over GST control)"
same,binding signal,[2],"1.04 fold enrichment (6-mer frequency, TF over GST control)"
same,binding signal,[3],"1.14 fold enrichment (6-mer frequency, TF over GST control)"
same,binding signal,[4],"1.04 fold enrichment (6-mer frequency, TF over GST control)"
same,binding signal,[5],"1.05 fold enrichment (6-mer frequency, TF over GST control)"
same,binding signal,[6],"1.07 fold enrichment (6-mer frequency, TF over GST control)"
same,binding signal,[7],"1.06 fold enrichment (6-mer frequency, TF over GST control)"
same,binding signal,[8],"1.06 fold enrichment (6-mer frequency, TF over GST control)"
same,binding signal,[9],"1.11 fold enrichment (6-mer frequency, TF over GST control)"
same,binding signal,[10],"1.11 fold enrichment (6-mer frequency, TF over GST control)"
